Results reported in PubChem BioAssay (EPA / NIEHS).
Where “and” joins values, the source holds several entries; their conditions need not be identical. Identical values can stand only once. Results filed as inconclusive are left out. A structure can be active in one record and inactive in another. Calls of active or inactive are those of the source. How the source made its calls: active means hit-call score of the fitted dose curve at least 0.9, where 1 is the maximum; inconclusive means response in the unintended direction; inactive means score below 0.9.

Legend:
[1] = LTEA_HepaRG_LDH_cytotoxicity: Cytotoxicity Assessment in the Life Technologies and Expression Analysis (LTEA) Assay (AID 2283563);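 on AC50: LDH activity released into spent culture medium as a marker of cell death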
Outline: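 Differentiated HepaRG cells in serum-free induction medium, exposed 48 h in duplicate to 8 half-log concentrations up to 100 uM in 0.5% DMSO. Cytotoxicity from LDH measured in spent medium, fit relative to DMSO.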

[2] = TOX21_p53_BLA_p2_viability: Viability Assessment in the Tox21 HCT-116 p53 Agonism Beta-lactamase Assay, Phase 2 (AID 2283591);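 further: compound exposure lasted 16 h at 37 °C; actives lower the ATP signal meaning cytotoxicity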
Outline: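 HCT116 p53-bla cells, 4000/well, dosed after 5 h plating (217-fold dilution of DMSO stocks) and incubated 16 h at 37C. Viability taken as cellular ATP by CellTiter-Glo luminescence after 30 min RT; signal loss marks cytotoxicity.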

[3] = molecular target: Cellular tumor antigen p53 (Homo sapiens) (UniProt P04637); experiment: TOX21_p53_BLA_p2_ratio: Tox21 HCT-116 p53 Agonism Beta-lactamase Assay, Ratio, Phase 2 (AID 2283592)
Chain of Cellular tumor antigen p53 (Homo sapiens) (P04637 whole entry, looked up): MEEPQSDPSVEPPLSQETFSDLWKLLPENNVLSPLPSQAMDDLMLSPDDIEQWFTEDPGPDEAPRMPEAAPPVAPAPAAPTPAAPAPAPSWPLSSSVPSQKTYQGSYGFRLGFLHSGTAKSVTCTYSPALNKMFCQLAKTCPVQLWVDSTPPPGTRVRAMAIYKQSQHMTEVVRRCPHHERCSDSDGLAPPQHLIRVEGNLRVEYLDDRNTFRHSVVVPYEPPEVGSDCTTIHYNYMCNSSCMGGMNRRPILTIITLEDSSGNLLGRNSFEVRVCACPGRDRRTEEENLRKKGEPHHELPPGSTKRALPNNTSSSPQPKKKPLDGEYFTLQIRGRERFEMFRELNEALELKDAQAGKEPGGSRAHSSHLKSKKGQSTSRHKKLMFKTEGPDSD
Outline: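 HCT-116 cells with p53-responsive beta-lactamase reporter, 4000 cells/well, preincubated 5 h, then compound in DMSO (217-fold dilution) for 16 h at 37C. CCF4-AM substrate 2 h at room temperature; 460/530 nm emission ratio fitted upward versus DMSO.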

[4] = TOX21_p53_BLA_p3_viability: Viability Assessment in the Tox21 HCT-116 p53 Agonism Beta-lactamase Assay, Phase 3 (AID 2283593);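 further: cells exposed to compound for 16 h before reading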
Outline: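 HCT116 cells, 4000/well, dosed 5 h after plating by pin transfer (217-fold dilution from DMSO stock) and incubated 16 h at 37C, 5% CO2. Viability read as ATP luminescence with CellTiter-Glo after 30 min at room temperature.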

[5] = molecular target: Cellular tumor antigen p53 (Homo sapiens) (UniProt P04637); experiment: TOX21_p53_BLA_p3_ratio: Tox21 HCT-116 p53 Agonism Beta-lactamase Assay, Ratio, Phase 3 (AID 2283596)
Outline: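 HCT116 p53-bla cells (4000/well) given compound in DMSO (217-fold dilution) after 5 h, incubated 16 h at 37C. CCF4-AM substrate 2 h at room temperature; 460/530 nm emission ratio, gain fitted against DMSO.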

[6] = TOX21_p53_BLA_p4_viability: Viability Assessment in the Tox21 HCT-116 p53 Agonism Beta-lactamase Assay, Phase 4 (AID 2283597);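 further: hits lower the luminescence signal meaning cytotoxicity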
Outline: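 HCT-116 p53-bla cells, 4000/well, dosed after 5 h attachment and incubated 16 h at 37 °C, 5% CO2. Viability from CellTiter-Glo ATP luminescence after 30 min at room temperature, taken after the beta-lactamase read; loss of signal indicates cytotoxicity.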

[7] = molecular target: Cellular tumor antigen p53 (Homo sapiens) (UniProt P04637); experiment: TOX21_p53_BLA_p5_ratio: Tox21 HCT-116 p53 Agonism Beta-lactamase Assay, Ratio, Phase 5 (AID 2283599)
Outline: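 HCT-116 p53-bla cells (4000/well) plated 5 h, dosed with compound (217-fold DMSO dilution) for 16 h at 37 C; CCF4-AM substrate 2 h at room temperature. Activity is the 460/530 nm emission ratio (405 nm excitation), fitted in gain-of-signal direction versus DMSO.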

[8] = TOX21_p53_BLA_p5_viability: Viability Assessment in the Tox21 HCT-116 p53 Agonism Beta-lactamase Assay, Phase 5 (AID 2283600)
Outline: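 HCT-116 p53 beta-lactamase reporter cells, 4000/well, were exposed to compound (pin transfer, 217-fold dilution) for 16 hours at 37C. Cellular ATP was read by CellTiter-Glo luminescence after 30 min at room temperature.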

[9] = Tanguay_ZF_120hpf_MORT_legacy: (Legacy) Oregon State University Tanguay Lab 120 Hour Post-fertilization zebrafish Assay for Mortality (AID 2283633);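 on AC50: fitted as increase in binary mortality versus DMSO negative control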
Outline: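 Dechorionated Tropical 5D wild-type zebrafish embryos, one per well from 6 hpf, static exposure in 0.64% DMSO at 28C until 120 hpf. Mortality scored as binary by brightfield microscopy at 24 and 120 hpf.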

[10] = Tanguay_ZF_120hpf_YSE_legacy: (Legacy) Oregon State University Tanguay Lab 120 Hour Post-fertilization zebrafish Assay for Yolk Sac Edema (AID 2283634);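 on AC50: actives raise the incidence of yolk sac edema above the DMSO baseline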
Outline: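 Dechorionated Tropical 5D wild-type zebrafish embryos were exposed statically, one per well, from 6 to 120 hpf at 28C in 0.64% DMSO. Yolk sac edema was scored present/absent by brightfield at 120 hpf, and dead embryos were excluded.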

[11] = Tanguay_ZF_120hpf_AXIS_legacy: (Legacy) Oregon State University Tanguay Lab 120 Hour Post-fertilization zebrafish Assay for Body Axis Malformation (AID 2283635);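 on AC50: potency for an increased fraction of larvae scored with body axis malformation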
Outline: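 Dechorionated wild-type Tropical 5D zebrafish embryos, one per well, statically exposed from 6 hpf to 120 hpf at 28C in 0.64% DMSO final. Body axis malformation scored present/absent by brightfield microscopy at 120 hpf; dead embryos excluded.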

[12] = Tanguay_ZF_120hpf_EYE_legacy: (Legacy) Oregon State University Tanguay Lab 120 Hour Post-fertilization zebrafish Assay for Eye Malformation (AID 2283636);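 further: binary presence or absence of eye malformation scored by brightfield in 120 hpf larvae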
Outline: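 Dechorionated Tropical 5D zebrafish embryos, one per well from 6 hpf, static exposure to 120 hpf at 28C, 0.64% DMSO. Eye malformation scored present/absent by brightfield; dead embryos not scored.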

[13] = Tanguay_ZF_120hpf_SNOU_legacy: (Legacy) Oregon State University Tanguay Lab 120 Hour Post-fertilization zebrafish Assay for Snout Malformation (AID 2283637)
Outline: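 Dechorionated tropical 5D wild-type zebrafish embryos exposed statically from 6 to 120 hpf at 28C, one per well, in 0.64% DMSO. Snout malformation scored as present/absent by brightfield at 120 hpf; dead embryos not scored.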

[14] = Tanguay_ZF_120hpf_JAW_legacy: (Legacy) Oregon State University Tanguay Lab 120 Hour Post-fertilization zebrafish Assay for Jaw Malformation (AID 2283638);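 on AC50: active means more embryos with jaw malformation than DMSO controls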
Outline: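 Dechorionated Tropical 5D wild-type zebrafish embryos, one per well, exposed statically from 6 hpf to 120 hpf at 28C in 0.64% DMSO. Jaw malformation was scored by brightfield microscopy as present or absent. It was not scored in dead embryos.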

[15] = Tanguay_ZF_120hpf_OTIC_legacy: (Legacy) Oregon State University Tanguay Lab 120 Hour Post-fertilization zebrafish Assay for Otic Vesicle Malformation (AID 2283639)
Outline: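 Otic vesicle malformation is read as a yes/no morphology call at 120 hpf. Exposure is static at 28C with 0.64% (vol/vol) DMSO; embryos that die are excluded from non-mortality endpoints.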

[16] = Tanguay_ZF_120hpf_PE_legacy: (Legacy) Oregon State University Tanguay Lab 120 Hour Post-fertilization zebrafish Assay for Pericardial Edema (AID 2283640);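 on AC50: potency for increased incidence of pericardial edema versus DMSO baseline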
Outline: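 Tropical 5D wild-type zebrafish embryos were statically exposed until 120 hpf at 28C, with 0.64% DMSO final. Pericardial edema was scored by brightfield as present or absent; endpoints were not scored in dead embryos.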

[17] = Tanguay_ZF_120hpf_BRAI_legacy: (Legacy) Oregon State University Tanguay Lab 120 Hour Post-fertilization zebrafish Assay for Brain Malformation (AID 2283641)
Outline: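 Tropical 5D wild-type zebrafish embryos exposed statically until 120 hpf at 28C, 0.64% DMSO final, sealed and dark. Brain malformation scored present/absent by brightfield at 120 hpf; dead embryos excluded. Trimethyltin chloride 5uM positive control.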

[18] = Tanguay_ZF_120hpf_SOMI_legacy: (Legacy) Oregon State University Tanguay Lab 120 Hour Post-fertilization zebrafish Assay for Somite Malformation (AID 2283647)
Outline: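 Dechorionated Tropical 5D wild-type zebrafish embryos, one per well from 6 hpf, statically exposed at 28C to 120 hpf in 0.64% DMSO; somite malformation scored present/absent by brightfield; trimethyltin 5 uM positive control; dead embryos not scored.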

[19] = molecular target: Cellular tumor antigen p53 (Homo sapiens) (UniProt P04637); experiment: TOX21_p53_BLA_p4_ratio: Tox21 HCT-116 p53 Agonism Beta-lactamase Assay, Ratio, Phase 4 (AID 2283601)
Outline: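 HCT-116 p53 beta-lactamase reporter cells (4000/well) preincubated 5 h, then compound (217-fold dilution of DMSO stock) for 16 h at 37C. CCF4-AM substrate added 2 h at room temperature; 460/530 nm emission ratio fitted upward versus DMSO.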

[20] = ATG_XTT_Cytotoxicity: Cytotoxicity Assessment in the Attagene TRANS-FACTORIAL HepG2 Assay (AID 2283584)
Outline: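 HepG2 cells transiently transfected with GAL4-UAS multiple reporter units, dosed 24 h; cytotoxicity read by XTT as loss of signal versus DMSO baseline.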

Measured: AC50

CCOC(=O)O[C@H](C)OC(=O)c1ccc2c(c1)cc(C(=O)NC1CCN(C(C)C)CC1)n2Cc1cc(-c2ccc(Cl)s2)on1
inactive: [10] | [11] | [12] | [15] | [16] | [17] | [18]
active: [1] 79.2 µM | [2] 16.1 µM | [3] 27.9 µM | [4] 55.8 µM | [5] 81.9 µM | [6] 13.5 µM | [7] 80.9 µM | [8] 72.9 µM | [9] 23.7 µM | [13] 54.1 µM | [14] 47.6 µM

NCc1cccc(C2CCN(C(=O)c3ccc(C#Cc4ccccc4F)o3)CC2)c1
inactive: [10] | [11] | [12] | [13] | [14] | [15] | [17] | [18]
active: [1] 81.4 µM | [2] 68.9 µM | [3] 86.2 µM | [4] 72.2 µM | [5] 86.8 µM | [6] 65.6 µM | [7] 82.9 µM | [19] 84.4 µM | [9] 12 µM

Clc1ccccc1C(c1ccccc1)(c1ccccc1)n1ccnc1
inactive: [2] | [4] | [5] | [9] | [12] | [13] | [15]
active: [1] 70.7 µM | [2] 58.2 µM | [3] 64.8 µM and 19 µM | [4] 81.9 µM | [5] 74.1 µM | [6] 34.5 µM and 15.3 µM | [19] 60.2 µM and 16.6 µM | [10] 14.6 µM | [11] 14.8 µM | [14] 1.2 µM | [16] 24.8 µM | [18] 61.3 µM

CO[C@H]1/C=C/O[C@@]2(C)Oc3c(C)c(O)c4c(O)c(c(/C=N/N5CCN(C)CC5)c(O)c4c3C2=O)NC(=O)/C(C)=C\C=C\[C@H](C)[C@H](O)[C@@H](C)[C@@H](O)[C@@H](C)[C@H](OC(C)=O)[C@@H]1C
inactive: [1] | [20] | [2] | [3] | [4] | [5] | [6] | [7] | [8] | [19] | [9] | [10] | [11] | [12] | [13] | [14] | [15] | [18]

CCN(Cc1cccc(S(=O)(=O)O)c1)c1ccc(C(=C2C=CC(=[N+](CC)Cc3cccc(S(=O)(=O)O)c3)C=C2)c2ccccc2S(=O)(=O)[O-])cc1
active: [2] 19.4 µM | [6] 35.5 µM
inactive: [1] | [3] | [4] | [5] | [8] | [19] | [9] | [10] | [11] | [12] | [13] | [14] | [15] | [16] | [18]

CCCCOC(=O)c1ccc(O)cc1
inactive: [1] | [2] | [3] | [4] | [5] | [6] | [7] | [19] | [9]
active: [10] 51.7 µM | [11] 45.1 µM | [12] 41.1 µM | [13] 24.9 µM | [14] 29.5 µM | [15] 46.5 µM | [16] 35.5 µM | [17] 11.1 µM | [18] 63.7 µM
